Rab9 promoter act – Rab9 promoter activation; Huh7 Rab9 promoter-luciferase reporter, luminescence, 24 h; Potency, µM (titrated, usually from 9.22 µM), most hits filed as activators; 2.8% of 320,000 active; AID 485297; also: nearly all actives have a fitted effect of over 60% in size
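Rab9 promoter-driven luciferase in stably transfected Huh7 cells; 1500 cells/well rested 2 h, exposed to compound in DMSO for 24 h at 37 °C, 5% CO2. Luminescence read 10 min after adding luciferase reagent at ambient temperature.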
NPC1 prom act – NPC1 promoter activation. Huh7 NPC1 promoter luciferase reporter, 24 h. Potency, µM (doses to about 9.22 µM), usual class: activators. 2.4% of 320,000 active. AID 485313; also: nearly all actives have a fitted effect of over 60% in size
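Huh7 reporter cells (NPC1 promoter driving luciferase) are dosed with compound for 24 h at 37 °C, 5% CO2; luciferase detection reagent is then added and luminescence measured after 10 min at ambient temperature.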
ELG1 genotoxic – induces genotoxicity in HEK293T cells with luciferase-tagged ELG1; Potency, µM (titrated, usually from 46 µM), actives largely listed as activators; AID 504466; HEK293T ELG1-luciferase reporter, luminescence, 16 h; 1.3% of 330,000 active; also: nearly all actives have a fitted effect of over 60% in size
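ELG1-luciferase HEK293T cells, 2,000/well; compound pinned in; 16 hr, 37 °C, 5% CO2; ONE-Glo, 30 min RT; luminescence on CCD imager.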
FLuc modulator – inhibits or activates purified firefly luciferase, miR-21 counter-screen; P08659; purified FLuc, Km substrates, luminescence inhibition; Potency, µM (series often up to 57.5 µM), usual class: inhibitors; 6.9% of 360,000 active; also: nearly all actives have a fitted effect of over 55% in size
Target sequence (P08659 whole entry, looked up): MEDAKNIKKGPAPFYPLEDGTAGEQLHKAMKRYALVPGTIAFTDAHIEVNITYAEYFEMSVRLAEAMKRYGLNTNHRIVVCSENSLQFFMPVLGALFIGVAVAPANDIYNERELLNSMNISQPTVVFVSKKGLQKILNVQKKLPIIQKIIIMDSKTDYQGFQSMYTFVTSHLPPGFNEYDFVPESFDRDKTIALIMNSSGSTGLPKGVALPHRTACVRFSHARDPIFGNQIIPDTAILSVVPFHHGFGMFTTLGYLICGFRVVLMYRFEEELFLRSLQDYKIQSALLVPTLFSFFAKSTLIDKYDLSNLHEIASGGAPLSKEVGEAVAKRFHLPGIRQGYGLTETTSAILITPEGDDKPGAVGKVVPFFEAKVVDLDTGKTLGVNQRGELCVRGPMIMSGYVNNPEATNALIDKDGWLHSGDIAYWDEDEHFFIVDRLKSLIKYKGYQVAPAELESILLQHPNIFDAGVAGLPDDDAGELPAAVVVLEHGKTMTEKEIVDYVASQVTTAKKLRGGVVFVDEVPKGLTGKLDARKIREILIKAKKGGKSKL
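Biochemical qHTS of compounds, final roughly 60 µM downward over six points, against 10 nM purified firefly luciferase using Km concentrations of substrates (10 uM D-luciferin, 10 uM ATP) in Tris acetate pH 7.5 buffer; luminescence output.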
SMN2 splice enh – SMN2 splice variant enhancement; HEK293 SMN2-luciferase splicing reporter, luminescence, 30-36 h; AID 1458; 2.8% of 210,000 active; Potency, µM (top dose mostly 46.1 µM), hits mostly activators; also: nearly all actives have a fitted effect of over 55% in size
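HEK293 cells carry an SMN2 […]–luciferase reporter in which exon 7 inclusion puts luciferase in frame. Cells were plated 10-12 h before compound addition, then incubated 30-36 h at 37C. ONE-Glo luminescence was read; sodium butyrate at 4.5 mM final served as control.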
Numbers stand for hits; n = inactive; u = inconclusive; x = not tested or not shown; [ ] = dose if it differs, or a comment. Compounds with a hit are over-represented: about 7.5% of the library has one in this group of screens. Calls follow the shape of the dose curve; as a rule, active = well fitted curve in the direction sought with a large enough effect; inconclusive = small, poorly fitted or top-dose-only effect, or another doubt; inactive = no such curve, though single readings can be large; an effect the other way counts as inactive or inconclusive.

SMILES	Rab9 promoter act	NPC1 prom act	ELG1 genotoxic	FLuc modulator	SMN2 splice enh
Cc1ccc(SCc2nnc(N)s2)cc1	n	n	n	u	u
CCc1ccccc1NC(=O)c1cnc2n(c1=O)CCS2	n	n	n	n	n
COc1ccc(NC(=S)Nc2ccccn2)c(OC)c1	u	u	u	u	11µM
CCc1nnc(NC(=O)CSc2nc(-c3ccc(OC)cc3)ns2)s1	u	n	u	1.69µM	u
COc1ccccc1C(=O)NC1CCCCCCC1	n	n	n	u	n
O=C(c1cc(-c2ccco2)nc2ccccc12)N1CCN(c2ccc(F)cc2)CC1	n	n	n	19µM	n
COc1ccc(C(=O)C2CCN(CC(=O)Nc3ccccc3F)CC2)cc1	n	n	n	n	x
CCOC(=O)N1CCc2c(sc(NCc3cccs3)c2C(=O)Nc2ccc(OC)cc2OC)C1	x	x	x	13.5µM	x
CCc1ccc(Nc2n[n+](-c3ccccc3)c(/C=C/c3ccccc3)s2)cc1	n	n	n	12µM	x
O=C(Nc1ccc(S(=O)(=O)N2CCCCCC2)cc1)c1[nH]ncc1[N+](=O)[O-]	u	u	u	17µM	x
Cc1ccc(/C=C2\SC(=S)N(CCC(=O)NNC(=O)c3ccc(O)cc3)C2=O)cc1	n	n	n	u	x
CCOC(=O)c1c(C)[nH]c(C)c1C(=O)CSc1nnc(-c2ccco2)n1Cc1ccccc1	n	n	n	n	35µM
CCn1nnnc1SCC(=O)c1ccc(NC(C)=O)cc1	n	n	n	n	n
OC(CNc1ncnc2sccc12)c1ccccc1 (stereo not given)	n	u	n	16.9µM	x
CCn1c(C)nc2cc(C(=O)NNC(=S)Nc3ccc(C)cc3)ccc21	n	n	n	u	x
COc1ccc(CCNC(=O)c2c(O)nc3c(C)cccn3c2=O)cc1	x	x	x	n	u
CCCN1CCN(S(=O)(=O)c2ccc(-c3cc(C)no3)s2)CC1	n	n	n	n	x
O=c1[nH]n(-c2ncnc3c2cnn3-c2ccccc2)c(=O)c2ccccc12	n	n	n	13µM	n
O=S(=O)(O)c1cc(O)c2c(O)c(N=Nc3cc(Cl)ccc3O)c(S(=O)(=O)O)cc2c1	n	n	n	21.3µM	x
Oc1cccc(/C=N/Nc2ncnc3c2ncn3Cc2ccccc2)c1	n	n	n	13µM	n
c1ccc(COc2ccc(CN3CCN(c4ccccn4)CC3)cc2)cc1	2.24µM	u	20.6µM	6.75µM	n
O=C(NCc1ccccc1)c1ccc2c(=O)n3c(nc2c1)CCCCC3	n	n	n	n	x
COc1cc(/C=C2\C(=O)NN(c3ccccc3)C2=O)ccc1OCC(N)=O	n	n	n	11µM	n
c1ccc(COc2ccc(OCCCN3CCCCC3)cc2)cc1	3.2µM	u	7.9µM	13µM	u
CCSc1ncc(Cl)c(C(=O)Nc2nc3ccc(OC)cc3s2)n1	x	x	x	n	n
SMILES	Rab9 promoter act	NPC1 prom act	ELG1 genotoxic	FLuc modulator	SMN2 splice enh
COc1ccc(Nc2ncccc2C(=O)Nc2ccccc2)cc1	u	n	n	u	n
O=c1[nH]cnc2sc(-c3ccccc3)cc12	u	n	n	15µM	n
COc1cccc(-c2csc(NC(=O)Oc3ccccc3)n2)c1	n	n	n	12µM	n
CCCNC(=O)c1ccccc1NC(=O)Cc1ccc(OC)c(S(=O)(=O)N2CCOCC2)c1	n	n	n	n	x
O=C1CCC(=O)N1c1cccc(-c2nc3ccccc3o2)c1	n	n	n	u	n
O=C(Nc1ccc(Br)cc1)C1Cc2ccccc2O/C1=N\O (stereo not given)	2.8µM	3.2µM	18µM	u	x
Cc1ccnc(NC(=O)c2cccc3ccccc23)c1	u	u	n	n	x
Cc1cc(/C=N/n2cnnc2)c(C)n1-c1ccccc1	n	n	n	u	n
O=C(N/N=C/C1CC2CCC1C2)C1CC1 (stereo not given)	n	n	n	n	x
Cc1nn(C(C)C(=O)NCCCN2CCCCCC2)c(=O)c2c1sc1ccccc12 (stereo not given)	n	n	n	n	x
COc1cc(OC)cc(C(=O)NCCn2ccc3ccccc32)c1	n	n	n	n	n
CC(=O)NC(CSC(CC(=O)c1ccco1)c1ccc(C)cc1)C(=O)O (stereo not given)	u	n	u	4.3µM	n
COc1ccc(NC(=O)Nc2ccc3c(c2)CCC3)cc1	u	u	20.6µM	n	x
CC(C)NC(=O)/C(C#N)=C/c1ccc2c(c1)OCCO2	n	n	n	9.5µM	n
Cc1csc(NC(=O)CSCC(=O)O)c1-c1nc2ccccc2s1	n	n	n	n	x
Cc1ccc(-c2ccc(SCC(=O)N3CCCc4ccccc43)nn2)cc1	n	n	n	8.49µM	n
CS(=O)(=O)c1cccc(NC(=O)c2ccc(Cl)c(Cl)c2)c1	n	n	n	19µM	x
COc1ccc(/C=N/Nc2cc(C)nc(N3CCOCC3)n2)cc1	n	n	n	2.4µM	x
Cc1[nH]n(-c2ccccc2)c(=O)c1/C=N/NC(=O)c1ccc(O)cc1O	n	n	u	2.1µM	x
CCOC(=O)CN1C(=O)N[C@@H](c2ccccc2)C(C(C)=O)=C1C	n	n	n	n	n
CCNC(=O)/C(=C/c1ccco1)NC(=O)/C=C/c1ccccc1	n	n	n	n	n
Cc1cc(C)nc(NC(=O)COc2ccc(Cl)cc2)c1	x	x	x	x	n[9.22 µM]
O=C1CCCC1C(=O)Nc1ccc2ccccc2c1 (stereo not given)	n	n	n	17µM	x
COc1ccc(C(=O)Cn2c(=N)n(C)c3ccccc32)cc1	u	n	u	8.5µM	x
Cc1ccc(CNC(=O)c2nn(C)c(C)c2[N+](=O)[O-])cc1	n	n	n	n	n
SMILES	Rab9 promoter act	NPC1 prom act	ELG1 genotoxic	FLuc modulator	SMN2 splice enh
Cc1ccc(NC(=O)/C=C/c2cccc([N+](=O)[O-])c2)nc1	n	n	n	n	n
COc1cccc(CN2CCC(n3nccc3NC(=O)C3CC3)CC2)c1	n	n	n	n	x
O=C(O)c1cc(-c2ccc(/C=N/Nc3ccc(Cl)cc3)o2)ccc1Cl	n	n	n	10.7µM	n
COc1ccc(-c2cnnc(N/N=C/c3ccc(OC)c(OC)c3)n2)cc1	n	n	n	2.7µM	x
N#Cc1nc(-c2cccs2)oc1NCCc1ccccc1	n	n	u	19µM	n
COCc1cc(=O)n2c([nH]c3ccccc32)c1C#N	n	n	n	19µM	u
COc1cc(SC)ccc1C(=O)Nc1ccc(OCC(=O)N2CCOCC2)cc1	1.8µM	2.8µM	u	0.48µM	x
Cn1c2cc(Br)sc2c2cnn(Cc3ccc(F)cc3)c(=O)c21	n	n	x	n	x
CC(C)Oc1ccc(-c2nn(-c3ccccc3)cc2/C=c2\sc3ncnn3c2=O)cc1	n	n	n	n	n
COc1ccccc1-c1cc(C(=O)Nc2c(C)n(C)n(-c3ccccc3)c2=O)no1	n	n	n	n	n
Cc1cc(-c2ccccc2)nc(N/N=C/c2ccccc2)n1	u	u	n	6.7µM	x
CCc1ccc(C(=O)c2cnc3ccc(OC)cc3c2N2CCN(CC)CC2)cc1	n	n	n	n	n
